The values that follow come from PubChem BioAssay AID709 (SRMLSC, 2007).

SMILES strings stand for the structures. Among all 65,000 compounds or so, about 3,600 (5.5%) were called active.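 How the source made its calls: active means at 10 µM, mean starting fluorescence two-fold or more over control wells; inactive means the rest.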 The full list was thinned out, with actives kept by preference.

The nature of the assay: intrinsic fluorescence of library compounds, ex339/em460 – biochemical, MLSMR library, data from DPM-DC assay, artefact control, profiling panel (AID 709).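 Further: signal is the first read of a kinetic run.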 Conditions: compound autofluorescence, ex339/em460 nm, NADH buffer; at 10 µM; hits give high values; 1 = no-compound wells, NADH background.
In the case of `COc1ccc(Cl)cc1S(=O)(=O)N1CCN(CC(=O)C(C)(C)C)CC1`, the fluorescence fold increase is 0.9 (inactive).
The value for `CCOC(=O)c1cc(NC(=O)SCC(=O)O)c(C)nc1C` was 1.15 (inactive); that for `O=C(COc1ccc2oc3c(c2c1)CCCC3)Nc1ccccn1` was 1.06 (inactive).
As for `O.O.O.O=S(=O)([O-])OC[C@H]1O[C@@H](O[C@]2(COS(=O)(=O)[O-])O[C@H](OS(=O)(=O)[O-])[C@@H](OS(=O)(=O)[O-])[C@@H]2OS(=O)(=O)[O-])[C@H](OS(=O)(=O)[O-])[C@@H](OS(=O)(=O)[O-])[C@@H]1OS(=O)(=O)[O-].[Al]`, the fluorescence fold increase is 1.14 (inactive).
For `O=C(Cn1cnc2c(nnn2-c2ccccc2)c1=O)N1CCC(Cc2ccccc2)CC1`, the fluorescence fold increase was 1.07 (inactive).
Turning to `Cc1cc(/C=N/n2cnnc2)c(C)n1-c1ccc2ncccc2c1`, the fluorescence fold increase was 1.05 (inactive).
The figure for `COc1ccc2c3c(c(=O)oc2c1OCC(=O)C(C)(C)C)CCCC3` is 2.12 (active); for `O=C(Nc1ccc2c(c1)nc1n2CCCCC1)c1cc(S(=O)(=O)N2CCOCC2)ccc1Cl` it is 1.09 (inactive); for `CC1(C)CC(=O)C(C2=NC(C)(C)Cc3ccccc32)=C(O)C1` it is 1.05 (inactive).
For the molecule `CSc1ccc(-c2c(C#N)c(N)nc3c2c(C)nn3-c2ccccc2)cc1`, the fluorescence fold increase is 3.9 (active).
Take `CCCn1c(=NC(C)=O)c(C(=O)OCC)cc2c(=O)n3ccccc3nc21`: the fluorescence fold increase is 3.86 (active).
The value for `Cc1cc(N2C(=O)c3ccc(C(=O)NCc4ccccc4)cc3C2=O)no1` was 1.1 (inactive); that for `Cn1c2c(c(=O)n(C)c1=O)C(c1ccc(O)cc1)Nc1ccccc1O2` (stereo not given) was 1.08 (inactive).
Regarding `C=CCN(CC=C)C(=O)CN1C(=O)c2ccccc2C1=O`, the fluorescence fold increase was 1.04 (inactive).
On to `COc1ccc(-n2c(C)cc(C(=O)CSc3nnc(-c4cccs4)o3)c2C)cc1`, for which the fluorescence fold increase was 1.07 (inactive).
The value for `C=CCc1cccc2cc(C(=O)OCC)c(=O)oc12` was 1.21 (inactive); that for `O=C(NCc1ccco1)c1cnn2c(C(F)(F)F)cc(-c3ccco3)nc12` was 1.6 (inactive); that for `COc1cccc(N2CCN(C3CC(=O)N(c4ccc(Cl)cc4)C3=O)CC2)c1` (stereo not given) was 1.12 (inactive).
Consider `CSc1nc(O)c(Cc2ccccc2)c(=O)[nH]1`, for which the fluorescence fold increase is 1.07 (inactive).
The figure for `COc1ccc(C2C(C(=O)N3CCN(c4ccc(OC)cc4)CC3)c3ccccc3C(=O)N2C)cc1` (stereo not given) is 1.12 (inactive); for `O=C(NCc1ccco1)C1CCCN(S(=O)(=O)c2cnc[nH]2)C1` (stereo not given) it is 1.08 (inactive); for `Cc1ccc(Cn2ccc(NC(=O)c3cc(C(C)C)on3)n2)cc1` it is 1.08 (inactive).
The figure for `CCCOc1ccc2c3c(c(=O)oc2c1OCCC)CCC3` is 2.13 (active); for `CCCc1nc(-c2ccccc2O)n(-c2ccccc2)n1` it is 1.12 (inactive).
On to `Cc1ccc(S(=O)(=O)NCc2nc3ccccc3c(=O)n2N)cc1`, for which the fluorescence fold increase was 1.1 (inactive).
The value for `COc1ccc(-c2nn3c(-c4ccccc4)nnc3s2)cc1OC` was 1.69 (inactive); that for `O=C(Oc1ccc(-c2nc(-c3ccccn3)no2)cc1)c1ccccc1` was 1.09 (inactive).
The figure for `COc1ccc(-c2cn3ccsc3n2)cc1` is 1.08 (inactive).
The figure for `CCCCn1nnnc1NCc1cc(OC)c(OC)c(OC)c1` is 1.07 (inactive); for `CCOCC(=O)Nc1sc2c(c1C(=O)OCC)CCCC2` it is 1.11 (inactive).
For `CCCc1cc(=O)oc2c(C)c(O)c(CN3CCCCC3)cc12`, the fluorescence fold increase is 2.34 (active).
As to `CCOc1ccccc1N(CC(=O)NC1CCCCC1)C(=O)CCCC(=O)Nc1ccccn1`, the fluorescence fold increase is 1.08 (inactive).
The value for `CCC(=O)N(Cc1cc2cc(OC)ccc2[nH]c1=O)c1ccccc1C` was 3.71 (active).
The figure for `Cc1cc(C)c(C#N)c(SCc2ccc3c(c2)OCO3)n1` is 1.09 (inactive).
The figure for `CCOC(=O)c1cnc(-n2nc(C)cc2C)nc1-n1nc(C)cc1C` is 1.13 (inactive); for `O=C(Cn1nnc(-c2ccc3c(c2)OCO3)n1)NCc1ccco1` it is 1.15 (inactive); for `O=C1CCCN1CCCNc1ncnc2c1[nH]c1ccccc12` it is 2.27 (active).
With `N#Cc1c2c(c(-c3ccccc3)[nH]c1=O)CCCC2`, the fluorescence fold increase was 1.02 (inactive).
The figure for `COc1ccc(OC)c(CNC(=O)CCc2nc(-c3cccs3)no2)c1` is 1.09 (inactive).
The figure for `O=C(Cn1nc(Cc2cccnc2)c2ccccc2c1=O)NCC1CCCO1` (stereo not given) is 1.03 (inactive).
The value for `O=C(NCc1ccccn1)c1cnc2sccn2c1=O` was 2.7 (active); that for `N#Cc1nc(Cc2ccccc2)oc1NCCc1ccccc1` was 1.1 (inactive).
With `CCN(CC)c1ccc2cc(C(=O)O)c(=O)oc2c1`, the fluorescence fold increase is 2.71 (active).
For `O=c1oc2cc(O)ccc2cc1-c1ccc(F)cc1`, the fluorescence fold increase is 3.81 (active).
The value for `COC(=O)C1C(=O)CC(C)(O)C(C(=O)OC)C1c1ccc2c(c1)OCO2` (stereo not given) was 1.09 (inactive).
On to `COc1ccc(-n2c(SC)nc(O)cc2=O)cc1`, for which the fluorescence fold increase is 1.1 (inactive).
The figure for `Cc1ccc(Oc2nc3ccccc3n3c(C)nnc23)cc1` is 1.08 (inactive).
The figure for `COc1ccc(NC(=O)CN2CCN(S(=O)(=O)c3ccc(F)cc3)CC2)cc1Cl` is 1.01 (inactive).
The value for `CCSc1nc(C)nc2c1oc1ccccc12` was 1.02 (inactive).
Consider `Cc1ccc(C(=O)Nc2nnc(-c3ccncc3)s2)o1`, for which the fluorescence fold increase is 2.14 (active).
The figure for `O=c1cc(Cn2nnc(-c3ccc(Cl)cc3)n2)nc2sccn12` is 1.22 (inactive).
The value for `Cc1occc1C(=O)Nc1cccc(Cn2cccn2)c1` was 1.14 (inactive).
The value for `COc1cc(OC)c(C(=O)NC2CC(C)(C)NC(C)(C)C2)cc1OC` was 1.16 (inactive).
As to `O=C(CC(NCCN1CCOCC1)C(=O)O)Nc1cccc(Cl)c1` (stereo not given), the fluorescence fold increase was 1.1 (inactive).
The value for `CCCCCCn1c(CN2CCCCC2)nc2c1c(=O)n(C)c(=O)n2C` was 1.13 (inactive); that for `CC12CCC(C(=O)N(CCC#N)CCC#N)(CC1=O)C2(C)C` (stereo not given) was 1.07 (inactive).
The figure for `CCN(CC)c1ccc2oc(=O)c(C)nc2c1` is 0.59 (inactive); for `CCOC(=O)CSc1nc2c(c(=O)n(Cc3ccccc3Cl)c(=O)n2C)n1C` it is 1.06 (inactive); for `CCOC(=O)CSc1nccc(N(C)C)c1C#N` it is 1.09 (inactive).
As for `Cc1ccc(C(=O)NCC2CCCO2)o1` (stereo not given), the fluorescence fold increase was 1.14 (inactive).
The value for `CCc1ccc(Nc2ncc3c(n2)CC(c2ccco2)CC3=O)cc1` (stereo not given) was 2.39 (active); that for `COc1ccccc1N1CCN(Cc2ccc(OC)c3ccccc23)CC1` was 1.12 (inactive).
For the molecule `O=C(NC1CCCCC1)c1ccc2c(=O)n(CC3CCCO3)c(=O)[nH]c2c1` (stereo not given), the fluorescence fold increase was 2.11 (active).
The value for `Cc1onc(-c2ccccc2)c1C(=O)N1CCOCC1` was 1.04 (inactive); that for `O=C(COC(=O)c1ccc(Oc2ccccc2)cc1)Nc1nnc(-c2ccccc2)o1` was 1.19 (inactive); that for `Cc1ccc(S(=O)(=O)NCC(=O)N(CC(=O)NC2CCCCC2)Cc2ccco2)cc1` was 1 (inactive).
The figure for `CCOc1ccc(NC(=O)CCS(=O)(=O)c2cccc3nsnc23)cc1` is 1.08 (inactive); for `COc1c(O)cccc1-c1nnn(CCC(=O)OCC(=O)c2ccccc2)n1` it is 1.07 (inactive).
The figure for `CN1CCN(S(=O)(=O)c2ccc3[nH]cc(C(=O)O)c(=O)c3c2)CC1` is 2.17 (active); for `CCOC(=O)c1nc(N)sc1C(=O)OCC` it is 1.12 (inactive); for `CCn1c(=O)cc(SCC(=O)NCc2ccc3c(c2)OCO3)c2ccccc21` it is 1.2 (inactive).
Take `Cc1cc(N2CCCC2)n2nc(C)c(-c3ccccc3)c2n1`: the fluorescence fold increase was 1.68 (inactive).
In the case of `CCn1c(=N)c(C(=O)NCCCOC)cc2c(=O)n3cccc(C)c3nc21`, the fluorescence fold increase was 3.83 (active).
The value for `CN(c1ccc(C(=O)N2CCc3ccccc3C2)cc1)S(C)(=O)=O` was 1.11 (inactive); that for `COC(=O)c1ccc2c(=O)n(CC3CCCO3)c(=S)[nH]c2c1` (stereo not given) was 1.06 (inactive).
The figure for `CC1(C)Oc2ccc3ccc(=O)oc3c2/C(=C/NCCO)C1=O` is 1.05 (inactive).
The value for `Cc1cc2nc(-c3ccc(NC(=O)c4cccnc4)cc3)oc2cc1C` was 2.26 (active); that for `Cc1cccc2cc(C#N)c(N3CCCC3)nc12` was 1.58 (inactive); that for `COc1ccc(-c2noc(-c3cccc(OC)c3OC)n2)cc1OC` was 1.12 (inactive).
`O=C(CSC1=Nc2ccccc2C2=NC(c3ccccc3)C(=O)N12)NCC1CCCO1` (stereo not given): the fluorescence fold increase is 2.12 (active).
With `COc1ccc(C(C(O)C(=O)c2c[nH]c3ccccc23)N2CCN(c3ccccc3)CC2)cc1` (stereo not given), the fluorescence fold increase was 1.15 (inactive).
The value for `CCOC(=O)c1cc(NC(=O)c2cccnc2)cc(C(=O)OCC)c1` was 1.12 (inactive); that for `COC(=O)c1c(NC(=O)c2cccs2)sc2c1CCCC2` was 2.23 (active).
The figure for `CCN(CC)Cc1c(C(=O)OC)nnn1-c1nonc1N` is 1.05 (inactive); for `C=CCNC(=O)c1ccc(C)c(Br)c1` it is 1.08 (inactive).
The value for `CC(=O)c1cc(C#N)c(SCC(=O)C(C)(C)C)nc1C` was 1.08 (inactive); that for `CCOc1cc(C(=S)N2CCOCC2)ccc1O` was 1.04 (inactive); that for `CC(C)(C)n1nc2c(c1NC(=O)c1ccc(S(=O)(=O)N3CCCC3)cc1)CS(=O)C2` (stereo not given) was 1.02 (inactive).
With `Cc1nc(NCc2ccccc2)c(C(N)=O)c2c1COC(C)(C)C2`, the fluorescence fold increase was 1.89 (inactive).
On to `CC(C)CCNC(=O)C1CCCN(S(=O)(=O)c2ccc(F)cc2)C1` (stereo not given), for which the fluorescence fold increase is 1.06 (inactive).
Consider `Cc1cc(C(=O)O)c(S(C)(=O)=O)s1`, for which the fluorescence fold increase was 1.04 (inactive).
The figure for `COc1cccc(-n2cc3c(c2-c2ccccc2)c(=O)n(C)c(=O)n3C)c1` is 2.35 (active).
Consider `CC(C)NC(=O)CCCn1c(=S)[nH]c2cc3c(cc2c1=O)OCO3`, for which the fluorescence fold increase is 1.07 (inactive).
The figure for `Clc1ccc(Cc2nn3c(-c4ccncc4)nnc3s2)cc1` is 1 (inactive); for `Cc1ccc2oc(=O)c3cnn(CC(=O)N4CCN(c5ccccn5)CC4)c3c2c1` it is 1.1 (inactive); for `N#Cc1c(N)sc2c1CCN(C(=O)OCc1ccccc1)C2` it is 1.12 (inactive).
The figure for `CCC1(C)N(O)C(C)(C)C(c2ccc(OC)cc2)=[N+]1[O-]` (stereo not given) is 1.08 (inactive); for `CN(C)CCCNC(=O)c1ccc2[nH]c3ccccc3c2c1` it is 3.36 (active); for `COc1ccc(CCNC(=O)CSc2nnc(-c3cccc(F)c3)o2)cc1OC` it is 1.07 (inactive).
The figure for `C=CCSc1nc2c(c(=O)[nH]1)C(C(C)C)C(C#N)=C(N)O2` (stereo not given) is 1.06 (inactive).
Take `Cc1cccc(NC(=O)CN2CCCN(S(=O)(=O)c3ccc(Br)s3)CC2)c1`: the fluorescence fold increase is 1.1 (inactive).
The value for `Cc1ccc2c(c1)N(CCCC(=O)NCc1cccnc1)C(=O)CO2` was 1.1 (inactive); that for `CC(=O)N1CC2(C)CN(C(C)=O)CC(C)(C1)C2=O` was 1.11 (inactive).
The figure for `COc1cc(-n2c(C)nc3cc(C(=O)NCc4ccco4)ccc32)cc(OC)c1OC` is 1.09 (inactive); for `CC(=O)c1sc2nc(SCC(=O)N3CCCCC3)[nH]c(=O)c2c1C` it is 2.68 (active).
